# The source made the active and inactive calls.
# Key:
# [1] = biological target: Albumin (Bos taurus) (UniProt P02769); assay: bovine serum albumin binders on microarray, profiling panel, artefact control for SMM control protein annotation, biochemical, small-molecule microarray, Alexa647 label, 635/667 nm fluorescence (AID 1118); conditions: BSA-A647 binding, fluorescence 635 nm, higher = more signal;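 note: score merges 667 nm emission intensity and signal-to-noise per printed compound spot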
# [2] = small-molecule microarray binders of probe aXIP, primary screen, biochemical, NeuroSMM set, 635/667 nm fluorescence (AID 1119); conditions: higher = more signal, called active from +8 up or from −8 down;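 note: probe is the protein aXip251-270 applied at 1 µg/mL to compound-printed slides; binding of probe to printed compounds measured as 667 nm fluorescence plus signal to noise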
# [3] = small-molecule binders of probe aNOTCH3, primary screen, biochemical, small-molecule microarray, 635/667 nm fluorescence (AID 1120); conditions: higher = more signal;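 note: probe is a biotin-tagged antibody raised against NOTCH3 rather than NOTCH3 protein; score merges spot fluorescence near 667 nm with spot signal to noise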
# [4] = small-molecule binders of probe aNOTCH2, primary screen, biochemical, small-molecule microarray, 635/667 nm fluorescence (AID 1121); conditions: higher = more signal;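 note: score merges feature fluorescence read at 667 nm with its signal to noise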
# [5] = biological target: Carbonic anhydrase 2 (Homo sapiens) (UniProt P00918); assay: CAII small-molecule binders, profiling panel, biochemical, small-molecule microarray, Alexa647-labelled CAII (AID 1122); conditions: CAII-A647 binding fluorescence, higher = more signal
# [6] = COS7 lysate on small-molecule microarray, probe aHis, 635 nm (AID 1123); conditions: COS7 cell lysate, fluorescence, higher = more signal;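 note: z-score combines 667nm fluorescence intensity with signal-to-noise per printed compound spot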
# [7] = compound binding in COS7 lysate, probe aLAP1, primary screen, cell lysate, small-molecule microarray (AID 1124); conditions: probe aLAP1, fluorescence, higher = more signal;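 note: lysate comes from COS7 cells expressing LAP1 and is applied at 0.3 µg/mL; score merges spot fluorescence near 667 nm with signal-to-noise over triplicate slides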
# [8] = system: Sam68 (KHDRBS1); assay: Sam68 small-molecule binders, primary screen, biochemical, small-molecule microarray, 635 nm fluorescence (AID 1125); conditions: small-molecule microarray binding, higher = more signal;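 note: score merges 667 nm channel intensity with signal to noise over triplicate slides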
# [9] = system: Chordin-like protein 2 (CHRDL2); assay: CHRDL2 small-molecule binders, primary screen, biochemical, small-molecule microarray, 635 nm fluorescence (AID 1126); conditions: small-molecule microarray binding, fluorescence 635 nm; higher = more signal;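 note: printed compound slides probed with Chrdl2 protein at 4 µg/mL for 1 h at 4 C; score merges 667 nm emission intensity with signal to noise over three replicate slides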
# [10] = biological target: Concanavalin-A (Canavalia ensiformis) (UniProt P02866); assay: ConA small-molecule binders, primary screen, artefact control for SMM control protein annotation, biochemical, small-molecule microarray, Alexa647 label, 635 nm (AID 1127); conditions: ConA-A647 binding fluorescence, higher = more signal;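 note: z combines 667 nm emission intensity with signal-to-noise across three replicate slides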
# [11] = anti-His antibody binders, primary screen, artefact control for SMM control protein annotation, biochemical, small-molecule microarray, 635 nm fluorescence (AID 1128); conditions: anti-His Alexa647 antibody binding, higher = more signal;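 note: score merges feature fluorescence with signal-to-noise for each printed compound spot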
# [12] = system: Human papillomavirus type 1a E7 protein (residues 1-88); assay: HPV1a E7 small-molecule binders, primary screen, biochemical, small-molecule microarray, residues 1-88, 635 nm (AID 1129); conditions: small-molecule microarray binding, fluorescence 635 nm; higher = more signal
# [13] = biological target: Focal adhesion kinase 1 (Homo sapiens) (UniProt Q05397); assay: small-molecule microarray binders of FAK, primary screen, biochemical, 635/667 nm fluorescence, BSA, DTT (AID 1130); conditions: PTK2 binding, 635 nm fluorescence, higher = more signal;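 note: composite of spot emission at 667 nm and signal to noise over triplicate slides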
# [14] = system: Fibrinogen (Alexa647-labelled); assay: fibrinogen binders on compound microarrays, profiling panel, artefact control for SMM control-protein annotation, biochemical, small-molecule microarray, 635/667 nm fluorescence (AID 1131); conditions: fibrinogen-A647 binding fluorescence, higher = more signal;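 note: z-score merges 667 nm fluorescence with per-spot signal-to-noise over triplicate slides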
# [15] = biological target: Follistatin (Homo sapiens) (UniProt P19883); assay: follistatin binders on small-molecule microarrays, primary screen, biochemical, small-molecule microarray, 635/667 nm fluorescence (AID 1132); conditions: FST binding, 635 nm fluorescence, higher = more signal
# [16] = biological target: Fibroblast growth factor 2 (Homo sapiens) (UniProt P09038); assay: FGF2 binders on small-molecule microarrays, primary screen, biochemical, small-molecule microarray, 635/667 nm fluorescence (AID 1133); conditions: small-molecule microarray binding, FGF2, fluorescence 635/667; higher = more signal
# [17] = mitochondrial membrane potential change in A549 cells, profiling panel, cell-based, JC-1 fluorescence, basal, 24 h, 100 nL (AID 1138); conditions: higher = more signal;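 note: A549 lung adenocarcinoma cells under basal conditions with no added stimulus; test concentration not given here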
# [18] = system: Lefty1; assay: Lefty1 binders on small-molecule microarrays, primary screen, biochemical, small-molecule microarray, 635/667 nm fluorescence (AID 1139); conditions: small-molecule microarray binding, fluorescence 635/667; higher = more signal
# [19] = system: wheat germ agglutinin (Triticum aestivum), Alexa647-labelled; assay: wheat germ agglutinin binders on compound microarrays, profiling panel, artefact control for SMM control-protein annotation, biochemical, small-molecule microarray, 635/667 nm fluorescence (AID 1140); conditions: WGA-A647 binding, 635 nm fluorescence, higher = more signal;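 note: score merges 667 nm feature emission with signal to noise over triplicate slides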
# [20] = biological target: Luciferin 4-monooxygenase (Photinus pyralis) (UniProt P08659); assay: firefly luciferase enzyme inhibitors, primary screen, biochemical, luminescence, purified enzyme, 2006 set (AID 1141); conditions: SteadyGlo luminescence, 30 min, higher = more signal, called active from +8 up or from −8 down;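 note: cell-free assay with purified firefly luciferase at 100 ng per well in PBS; test concentration not given here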
# Luciferin 4-monooxygenase (Photinus pyralis), sequence (P08659 whole entry, looked up): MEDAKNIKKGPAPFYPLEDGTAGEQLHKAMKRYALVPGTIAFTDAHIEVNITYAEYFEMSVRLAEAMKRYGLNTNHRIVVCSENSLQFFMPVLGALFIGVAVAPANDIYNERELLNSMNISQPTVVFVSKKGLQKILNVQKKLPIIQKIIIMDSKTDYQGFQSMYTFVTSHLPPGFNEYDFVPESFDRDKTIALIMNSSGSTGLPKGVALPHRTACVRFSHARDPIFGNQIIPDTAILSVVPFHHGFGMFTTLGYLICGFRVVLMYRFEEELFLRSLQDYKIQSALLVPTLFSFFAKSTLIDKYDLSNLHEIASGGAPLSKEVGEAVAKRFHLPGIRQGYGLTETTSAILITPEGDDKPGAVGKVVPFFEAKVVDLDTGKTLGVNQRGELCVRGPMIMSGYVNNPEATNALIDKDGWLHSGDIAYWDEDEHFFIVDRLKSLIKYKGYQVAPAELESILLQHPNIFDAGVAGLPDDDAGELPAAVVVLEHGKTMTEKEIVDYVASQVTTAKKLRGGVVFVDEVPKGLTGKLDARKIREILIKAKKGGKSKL
# Concanavalin-A (Canavalia ensiformis), sequence (P02866 whole entry, looked up): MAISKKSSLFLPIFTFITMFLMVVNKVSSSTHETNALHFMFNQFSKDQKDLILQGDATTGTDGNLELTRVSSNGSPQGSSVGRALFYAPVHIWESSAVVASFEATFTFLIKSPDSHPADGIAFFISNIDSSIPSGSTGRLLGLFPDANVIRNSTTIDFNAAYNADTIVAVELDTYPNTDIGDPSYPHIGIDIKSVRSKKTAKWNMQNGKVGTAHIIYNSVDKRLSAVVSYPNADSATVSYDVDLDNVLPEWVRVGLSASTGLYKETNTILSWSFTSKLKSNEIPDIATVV
# Follistatin (Homo sapiens), sequence (P19883 whole entry, looked up): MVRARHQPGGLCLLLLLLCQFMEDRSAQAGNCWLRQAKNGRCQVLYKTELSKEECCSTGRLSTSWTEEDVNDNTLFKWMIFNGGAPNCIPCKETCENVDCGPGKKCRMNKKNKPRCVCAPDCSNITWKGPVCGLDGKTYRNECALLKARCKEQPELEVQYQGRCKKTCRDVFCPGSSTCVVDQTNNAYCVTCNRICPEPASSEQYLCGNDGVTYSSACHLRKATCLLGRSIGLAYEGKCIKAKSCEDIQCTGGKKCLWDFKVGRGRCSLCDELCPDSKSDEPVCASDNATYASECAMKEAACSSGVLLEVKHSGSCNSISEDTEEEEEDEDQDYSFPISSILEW
# Focal adhesion kinase 1 (Homo sapiens), sequence (Q05397 whole entry, looked up): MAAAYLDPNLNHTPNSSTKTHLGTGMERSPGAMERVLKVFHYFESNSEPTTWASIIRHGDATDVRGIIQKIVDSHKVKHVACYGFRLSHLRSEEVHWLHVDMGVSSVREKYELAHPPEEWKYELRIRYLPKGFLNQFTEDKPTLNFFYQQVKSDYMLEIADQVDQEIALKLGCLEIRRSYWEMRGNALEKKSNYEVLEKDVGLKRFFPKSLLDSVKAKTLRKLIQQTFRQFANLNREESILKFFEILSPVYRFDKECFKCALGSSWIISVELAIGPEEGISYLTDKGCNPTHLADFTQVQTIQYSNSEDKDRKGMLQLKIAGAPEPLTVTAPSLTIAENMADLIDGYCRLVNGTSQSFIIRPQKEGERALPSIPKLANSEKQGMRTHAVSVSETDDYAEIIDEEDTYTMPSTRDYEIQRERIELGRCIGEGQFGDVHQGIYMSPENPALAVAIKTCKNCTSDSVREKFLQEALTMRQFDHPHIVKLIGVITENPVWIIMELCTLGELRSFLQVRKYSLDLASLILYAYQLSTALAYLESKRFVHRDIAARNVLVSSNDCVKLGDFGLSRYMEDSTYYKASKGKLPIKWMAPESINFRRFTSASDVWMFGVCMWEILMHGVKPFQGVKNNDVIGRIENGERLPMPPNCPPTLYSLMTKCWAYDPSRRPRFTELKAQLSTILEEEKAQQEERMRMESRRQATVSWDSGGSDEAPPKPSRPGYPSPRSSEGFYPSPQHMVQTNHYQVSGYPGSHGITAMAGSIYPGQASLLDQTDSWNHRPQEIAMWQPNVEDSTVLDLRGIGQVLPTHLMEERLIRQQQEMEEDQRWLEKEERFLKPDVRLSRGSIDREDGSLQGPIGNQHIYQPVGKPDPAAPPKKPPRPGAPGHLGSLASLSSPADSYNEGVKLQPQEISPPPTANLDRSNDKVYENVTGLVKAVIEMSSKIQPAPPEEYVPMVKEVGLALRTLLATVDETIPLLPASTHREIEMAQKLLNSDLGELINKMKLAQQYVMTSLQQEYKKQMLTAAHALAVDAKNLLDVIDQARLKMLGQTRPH
# Fibroblast growth factor 2 (Homo sapiens), sequence (P09038 whole entry, looked up): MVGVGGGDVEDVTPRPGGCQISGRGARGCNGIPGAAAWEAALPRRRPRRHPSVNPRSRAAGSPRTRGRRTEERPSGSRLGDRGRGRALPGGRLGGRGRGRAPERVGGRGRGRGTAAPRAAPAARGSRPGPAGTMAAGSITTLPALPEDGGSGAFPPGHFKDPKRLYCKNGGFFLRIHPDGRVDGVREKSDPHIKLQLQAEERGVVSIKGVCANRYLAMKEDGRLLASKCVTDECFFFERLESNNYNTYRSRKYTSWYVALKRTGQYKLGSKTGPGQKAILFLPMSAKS
# Albumin (Bos taurus), sequence (P02769 whole entry, looked up): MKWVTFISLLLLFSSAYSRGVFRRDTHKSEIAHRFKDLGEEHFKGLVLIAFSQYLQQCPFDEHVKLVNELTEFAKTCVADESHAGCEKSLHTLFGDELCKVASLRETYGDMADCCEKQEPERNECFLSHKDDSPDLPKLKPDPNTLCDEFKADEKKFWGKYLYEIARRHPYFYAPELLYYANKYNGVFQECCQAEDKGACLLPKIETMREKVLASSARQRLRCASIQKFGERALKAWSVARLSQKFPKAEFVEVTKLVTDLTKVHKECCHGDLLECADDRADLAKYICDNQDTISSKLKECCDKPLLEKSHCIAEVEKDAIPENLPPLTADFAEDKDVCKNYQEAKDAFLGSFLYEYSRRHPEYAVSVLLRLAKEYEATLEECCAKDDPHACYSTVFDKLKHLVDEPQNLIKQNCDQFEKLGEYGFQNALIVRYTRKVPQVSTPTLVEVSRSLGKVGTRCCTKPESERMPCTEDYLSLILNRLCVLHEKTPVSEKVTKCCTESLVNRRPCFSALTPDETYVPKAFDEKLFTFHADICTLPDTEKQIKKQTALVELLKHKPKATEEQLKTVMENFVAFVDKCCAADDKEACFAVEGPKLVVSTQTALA
Compound,composite z-score [1],composite Z-score [2],composite z-score [3],composite z-score [4],composite z-score [5],composite z-score [6],composite z-score [7],composite z-score [8],composite z-score [9],composite z-score [10],composite z-score [11],composite z-score [12],composite z-score [13],composite z-score [14],composite z-score [15],composite z-score [16],z-score [17],composite z-score [18],composite z-score [19],z-score [20]
C=CC[C@]1(C(=O)NCc2ccccc2)N=C(c2ccc(OCCCO)cc2)O[C@H]1c1ccccc1,0.866,-0.275 (inactive),0.0488,-0.123,0.69,2.65,0.308,1.28,-0.911,0.691,-0.158,1.22,0.115,0.632,0.431,-0.35,0.453,-0.0085,0.366,0.185 (inactive)
CO[C@H]1COC(=O)[C@@H]2CCCN2C(=O)CC=C[C@@H](C)[C@H](OC)COC(=O)CC=C[C@@H]1C,-0.806,1.31 (inactive),0.0753,-0.0931,-0.235,-0.0693,0.0482,1.28,1.38,-1.28,-0.287,-0.52,-0.0405,-0.624,1.36,1.21,1.59,1.62,-0.705,-1.87 (inactive)
COC(=O)[C@H](C)NC(=O)CCC1CC(OC(=O)NCCc2ccc(F)cc2)CC2(CCCC(COC(=O)NCC(c3ccccc3)c3ccccc3)O2)O1 (stereo not given in full),0.675,0.269 (inactive),-0.0932,-0.1,0.343,1.44,0.031,1.22,0.17,0.714,0.862,1.18,0.548,0.834,0.342,0.0725,0.549,0.483,0.958,0.467 (inactive)
O=C1C[C@]2(c3ccc([N+](=O)[O-])cc3)C(=O)N(CCN3CCOCC3)c3cc(CO)ccc3[C@H]2N1CC12CC3CC(CC(C3)C1)C2,0.89,0.83 (inactive),-0.185,-0.174,0.185,0.253,0.713,-0.631,-1.03,-0.163,-0.585,0.275,0.0816,-0.724,-0.377,-1.54,-0.869,-0.424,0.551,0.959 (inactive)
CC(C)(C)OC(=O)CC[C@]1(C(N)=O)COC(c2ccc(OCCCO)cc2)=N1,0.617,1.43 (inactive),0.324,0.357,0.983,2.97,1.44,1.21,0.0555,-0.207,1.3,0.804,-0.0765,0.29,1.1,1.13,-0.437,-1.08,0.43,-0.0436 (inactive)
COC(=O)CC=C[C@@H](C)[C@@H](C=NO[C@@H](C)c1cc(-c2c(C)cc(C)cc2C)no1)OC,-0.387,-0.483 (inactive),-0.161,-0.156,-0.604,-0.556,-0.52,-1.32,-1.36,-0.627,0.525,-1.06,-0.688,-1.47,-0.732,-1.35,-0.542,-1.43,-1.03,0.973 (inactive)
COc1ccc(-c2ccc3c(n2)CCCN3CC(O)CN2CCCc3nc(C)c(C)cc32)cc1 (stereo not given),0.683,2.43 (inactive),0.713,-0.0017,0.741,0.975,0.677,1.2,1.18,1.09,2.62,0.478,0.351,0.733,1,0.62,1.7,1.05,1.03,-1.2 (inactive)
CC(C)CON=C1C[C@@H](O)[C@@H](O)[C@@H]2[C@@H]3C(=O)N([C@@H](C)c4ccccc4)C(=O)[C@@H]3CC[C@H]12,0.663,0.0312 (inactive),0.0297,-0.0959,0.378,0.754,-0.0211,1.29,0.315,1.07,0.728,1.17,0.657,0.951,0.755,1.18,1.24,1.4,0.122,0.407 (inactive)
CS(=O)(=O)CCOC(=O)C1=CC(CCCO)=CC(c2cccs2)N(Cc2cccc(OC(F)(F)F)c2)C=C1C(=O)OCCS(C)(=O)=O (stereo not given),1.03,0.0987 (inactive),0.106,-0.0358,0.809,1.1,0.678,1.18,-0.607,1.16,0.97,1.03,0.905,0.579,0.243,0.202,1.64,0.578,1.02,-2.01 (inactive)
[N-]=[N+]=Nc1ccccc1C[C@@]1(C(N)=O)N=C(c2ccc(OCCCO)cc2)O[C@@H]1c1ccccc1,0.841,0.0117 (inactive),-0.0014,-0.0633,0.723,1.74,0.567,1.05,-1.26,0.704,0.42,1.02,0.645,-0.367,0.283,-0.403,-0.971,-1.27,0.402,-3.86 (inactive)
C#CCCCON=C1C[C@@H](O)[C@@H](O)[C@@H]2[C@@H]3C(=O)N(c4cccc(Oc5ccccc5)c4)C(=O)[C@@H]3CC[C@@H]12,0.487,0.154 (inactive),-0.0311,-0.244,0.256,1.77,-0.164,1.32,-0.0255,0.884,-0.0428,1,0.181,0.945,0.304,0.224,-0.786,0.481,0.632,1.02 (inactive)
